These results are taken from PubChem BioAssay AID602233 (National Center for Advancing Translational Sciences (NCATS), 2012).

Molecules are shown by their SMILES. About 170 (0.045%) of roughly 380,000 compounds were called active. The entries come from a sample that favours actives as a whole. Unmarked numbers belong to inactive results. Calls come from the whole dose curve; as a rule, active = well fitted inhibition curve with a large enough effect; inconclusive = small, poorly fitted or top-dose-only effect; inactive = no such curve, though single readings can be large or run the other way.
% is set by controls: 0 for no effect and ±100 for the full control effect.

Sequence of Phosphoglycerate kinase, glycosomal (Trypanosoma brucei brucei) (P07378 whole entry, looked up): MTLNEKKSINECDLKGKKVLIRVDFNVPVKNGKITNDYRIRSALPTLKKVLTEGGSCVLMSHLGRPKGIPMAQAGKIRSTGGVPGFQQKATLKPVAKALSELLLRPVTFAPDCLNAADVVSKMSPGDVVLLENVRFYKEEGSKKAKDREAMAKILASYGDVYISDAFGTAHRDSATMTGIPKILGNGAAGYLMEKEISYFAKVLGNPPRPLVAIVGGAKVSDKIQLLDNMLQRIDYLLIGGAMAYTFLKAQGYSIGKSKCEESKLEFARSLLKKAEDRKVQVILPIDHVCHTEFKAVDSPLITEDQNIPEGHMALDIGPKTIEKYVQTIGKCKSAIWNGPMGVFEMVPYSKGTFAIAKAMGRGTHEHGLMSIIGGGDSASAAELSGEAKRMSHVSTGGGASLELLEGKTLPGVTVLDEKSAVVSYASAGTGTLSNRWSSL

For this assay, the target named is Phosphoglycerate kinase, glycosomal (Trypanosoma brucei brucei) (UniProt P07378). The experiment in a line: qHTS Assay to Find Inhibitors of Phosphoglycerate Kinase. Note: nearly all actives have a fitted effect of over 60% in size. As to conditions: PGK/GAPDH coupled, Kinase-Glo luminescence, 60 min; series mostly up to 57.5 µM; activity change, negative = inhibition: at the top concentration. An excerpt:
Several species of the Trypanosomatidae family of parasitic protozoans cause a spectrum of diseases throughout the tropical and subtropical world. Sleeping sickness, caused by two subspecies of Trypanosoma brucei, is endemic to areas of sub-Saharan Africa, while Chagas disease, a manifestation of Trypanosoma cruzi infection, is prevalent throughout Central and South America. In addition, many species of Leishmania are responsible for a range of cutaneous and visceral diseases, causing ulcers, destructive lesions and kalaazar, a lethal infection of the viscera. Collectively, these organisms infect 30 million people worldwide (~500 million live in endemic areas), and account for ~130,000 deaths annually. Given their debilitating and prevalent nature, trypanosomatid parasites impose a heavy medical, economic and social burden on entire populations, primarily in the developing world. The problem is further exacerbated by the fact that existing treatments have progressed little in the past 50 years, and current drugs show high toxicity and poor efficacy. […] Blood-stream stages of T. brucei are entirely dependent on glycolysis as a source of ATP, and the tricarboxylic acid cycle and oxidative phosphorylation are both repressed. Glycolysis in axenically cultured T. cruzi, representing the intracellular pathogenic stage, is also essential for these parasites. […] Previous studies have shown that the glycolytic enzyme, phosphoglycerate kinase (PGK), is a viable target for drugs to kill these parasites. […] NIH Molecular Libraries Probe Production Network [MLPCN] NIH Chemical Genomics Center [NCGC] MLPCN Grant: R03 MH093212 PI Name: Malcolm Walkinshaw, University of Edinburgh
3ul of substrate/PGK buffer (columns 1,2,5-48) are dispensed into Greiner white solid bottom 1536-well assay plates; columns 3-4 receive only TEA buffer as 0x PGK controls. Compounds are then transferred via Kalypsys pin tool equipped with 1536-pin array (10nl slotted pins, V&P Scientific, San Diego, CA). Following addition of compound, 1ul of GAPDH (100nM final concentration, all columns) is added to initiate the reaction (this upstream coupling enzyme is necessary for in-well production of PGK substrate, 1,3-bisphosphoglycerate (1,3-BPG), which is unstable and not commercially available). The plates are then incubated at room temperature for 60 minutes. Kinase-Glo Plus reagent is added (2ul) and plates incubated for 10 minutes, before being transferred to a ViewLux high-throughput CCD imager (PerkinElmer) wherein single end-point measurements of luminescence are acquired using a clear filter. All reagents are diluted in an assay buffer consisting of 100mM TEA (pH 7.6), 5mM MgCl2 and 0.01% Tween-20.
Take `Cc1ccc(Cl)cc1NC(=O)CCS(=O)(=O)c1ccc(Br)s1`: the “activity change, negative = inhibition” value is -2.54%.
As to `CC(=O)c1ccc(NC(c2ccc(F)cc2)c2nnc(-c3ccccc3)o2)cc1` (stereo not drawn), the outcome was inactive.
Regarding `CCc1cccc(NC(=O)CSc2nccn2C)c1`, the “activity change, negative = inhibition” value was 0.152%.
Turning to `COc1ccc(-c2nc(Cn3c(=O)cc(C)c4c(C)nn(-c5ccccc5)c43)c(C)o2)c(OC)c1`, the “activity change, negative = inhibition” value was 9.43%.
On the same count and under the same terms, in the case of `Cc1ccccc1CNC(=O)c1ccc(NC(=O)N2CCCCc3ccccc32)cc1` it was 9.36%.
As to `COc1ccc(OC)c2sc(N3CCN(C(=O)C4COc5ccccc5O4)CC3)nc12` (stereo not drawn), the result was inactive.
For `Cc1ccc(NC(=O)CSc2nc3ccccc3c3nc(CCn4cncc4C)nn23)cc1F`, the “activity change, negative = inhibition” value was 4.26%.
On the same count and under the same terms, in the case of `Cc1cccc(C(=O)NCCc2nc3ccccc3n2Cc2ccccc2Cl)c1` it was 2.99%.
Same read-out and setting: the result for `CCOc1ccc(CNC(=O)CCc2c(C)nn(-c3ccc(N4CCCCC4)nn3)c2C)cc1` reads -4.7%; that for `CCc1ccc(NC(=O)N2CCN(C(=O)c3nsc4ccccc34)CC2)cc1`, 6.83%.
Regarding `CCOc1cccc(NC(=O)CSc2ncc(-c3ccc(Cl)cc3)[nH]2)c1`, the “activity change, negative = inhibition” value was 3.11%.
In the case of `COc1ccc(-c2nc3nc(C)cc(C)n3c2Nc2c(C)cccc2C)cc1`, the “activity change, negative = inhibition” value was -1.29%.
Regarding `COc1ccc(NC(=O)CCNS(=O)(=O)c2ccc3c(c2)CCCC(=O)N3)cc1Cl`, the “activity change, negative = inhibition” value was 0.351%.
For the compound `CN1c2ccc(Cl)cc2-c2nc(SCC(=O)Nc3cc(F)ccc3F)ncc2S1(=O)=O`, the “activity change, negative = inhibition” value was -1.46%.
`Cc1ccc(Cn2c(=O)n(CCCC(=O)NCc3ccccc3Cl)c(=O)c3ccccc32)cc1`: the “activity change, negative = inhibition” value was -2.7%.
Consider `O=C(NCCCO)C(=O)Nc1c2c(nn1-c1ccccc1)CSC2`, for which the “activity change, negative = inhibition” value is 13.6%.
`COc1ccccc1CNC(=O)CCn1c(=O)c2ccccc2n(CC(=O)Nc2ccc(Br)cc2F)c1=O`: the “activity change, negative = inhibition” value is -3.68%.
Regarding `O=C(NCc1ccc2c(c1)CCN2C(=O)c1ccccc1)c1ccccc1`, the compound was called inactive.
As for `CCc1ccccc1NC(=O)CSc1nnc(-c2ccccc2)c(-c2ccccc2)n1`, the “activity change, negative = inhibition” value is 9.96%.
With `COc1ccc2c(Sc3ccc(C)cc3)c(C(=O)NC(C)c3ccccc3)[nH]c2c1` (stereo not drawn), the “activity change, negative = inhibition” value was -15.5%.
Take `O=C(NCc1ccccc1Cl)C1=Cc2cc(Br)ccc2OC1`: the “activity change, negative = inhibition” value is -7.68%.
For `COc1cccc(NC(=O)CN2C(=O)c3ccccc3Sc3ncccc32)c1`, the “activity change, negative = inhibition” value is -0.909%.
With `O=C(Cn1c(-c2cccs2)cc2ccccc21)NCCc1ccc(Cl)cc1`, the “activity change, negative = inhibition” value is -6.23%.
With `CCC(=O)N1CCc2cc(S(=O)(=O)NC(CC(C)C)C(=O)NCCc3cccc(C)c3)ccc21` (stereo not drawn), the “activity change, negative = inhibition” value is 7.21%.
For `CCCN(CCC)C(=O)C(Cc1ccccc1)NS(=O)(=O)c1ccc2c(c1)c(=O)n(C)c(=O)n2C` (stereo not drawn), the “activity change, negative = inhibition” value is -0.144%.
As for `O=C(Cn1c(=O)n(Cc2cccs2)c(=O)c2cccnc21)Nc1ccc(F)cc1`, the call was inactive.
Regarding `Cc1oc2ncnc(N3CCOCC3)c2c1C(=O)NCCc1ccccc1`, the “activity change, negative = inhibition” value was -4.29%.
`CCCCOc1ccc(CNC(=O)c2ccc3c(c2)N(C)C(=O)C2CCCCN32)cc1` (stereo not drawn): the “activity change, negative = inhibition” value is -2.79%.
In the case of `Cc1ccc(CN2C(=O)SC(Nc3ccccc3)C2=O)cc1` (stereo not drawn), the call was inactive.
Turning to `COc1ccccc1-c1noc(CSc2nnc(-c3ccccc3)n2-c2ccc(C)c(C)c2)n1`, the compound was called inactive.
For `NC1=NC(c2cc(F)cc(F)c2)n2c(nc3ccccc32)N1` (stereo not drawn), the “activity change, negative = inhibition” value was 1.97%.
With `Cc1cc(Br)ccc1NC(=O)Cn1cnc2sc(C)c(S(=O)(=O)N3CCN(C)CC3)c2c1=O`, the outcome was inactive.
Take `Cc1ccc(C2CCN(C(=O)c3cnn(-c4ccccc4Cl)c3C3CCN(C(=O)OC(C)(C)C)CC3)C2)cc1` (stereo not drawn): the compound was called inactive.
In the case of `CCn1cc2nc(SCc3cccc(F)c3)n(CCc3ccccc3)c(=O)c2n1`, the call was inactive.
For the compound `CCOc1ccccc1CNCc1c(C(=O)O)c(C)n(Cc2ccc(C)cc2)c1C`, the “activity change, negative = inhibition” value was -6.39%.
As for `COc1ccc(OC)c(-c2nc(C(N)=O)c3c(n2)n(-c2ccc4c(c2)OCO4)c(=O)n3C)c1`, the call was inactive.
`COC(=O)c1ccccc1NC(=O)C(Cc1ccccc1)N1Cc2ccccc2C1=O` (stereo not drawn): the result was inactive.
For `CCc1nnc2c3ccccc3nc(N3CCN(c4ccc(C)cc4C)CC3)n12`, the outcome was inactive.
Take `Oc1ccccc1-c1nc2ccc(Cl)cn2c1Nc1ccc2c(c1)OCCO2`: the compound was classed as inactive.
`Cc1ccc(Nc2ccc3cc(S(=O)(=O)N4CCCCC4)ccc3n2)cc1F`: the “activity change, negative = inhibition” value is -1.23%.
`CCOc1ccc(N(C)S(=O)(=O)c2cc(-c3cnc(C)o3)ccc2OC)cc1`: the “activity change, negative = inhibition” value was 2.21%.
For `O=C(Nc1ccc(F)cc1F)c1cnn(-c2ccc(F)cc2)c1-n1cccc1`, the “activity change, negative = inhibition” value was -3.35%.
Take `COc1ccccc1CNC(=O)NCc1noc2ccc(C)cc12`: the “activity change, negative = inhibition” value is -1.14%.
Turning to `COc1ccc(NC(=O)c2ccco2)cc1NC(=O)COc1ccc(C)c(C)c1`, the “activity change, negative = inhibition” value is 3.35%.
For `COC(=O)c1ccc(Cn2c(SCC(=O)N(C)c3ccccc3)nc3ccccc32)cc1`, the compound was called inactive.
For `CCc1nnc(SCC(=O)Nc2cc(OC)ccc2OC)nc1CC`, the “activity change, negative = inhibition” value is 0.423%.
`Cc1ccc(O)c(NC(=O)CCS(=O)(=O)c2nc(-c3ccc4c(c3)OCO4)cc(C(F)(F)F)n2)c1`: the “activity change, negative = inhibition” value is -6.86%.
With `Cc1oc(-c2ccccc2F)nc1CN1CCC(C(=O)NCCc2ccc(Cl)cc2)CC1`, the “activity change, negative = inhibition” value was 0.46%.
